D2 PAM-1: HTS Assay for Positive Allosteric Modulators of the Human D2 Dopamine Receptor: Primary Screen for Potentiators; HEK293 T-REx D2, calcium flux, EC20 dopamine potentiation; potentiation, % at 10 µM; 340,000 tested, 0.34% active; D(2) dopamine receptor (Homo sapiens), P14416; AID 485347, 2010;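 active = potentiation over 3 SD above the plate norm, cut at about 30% in these data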
Target sequence (P14416 whole entry, looked up): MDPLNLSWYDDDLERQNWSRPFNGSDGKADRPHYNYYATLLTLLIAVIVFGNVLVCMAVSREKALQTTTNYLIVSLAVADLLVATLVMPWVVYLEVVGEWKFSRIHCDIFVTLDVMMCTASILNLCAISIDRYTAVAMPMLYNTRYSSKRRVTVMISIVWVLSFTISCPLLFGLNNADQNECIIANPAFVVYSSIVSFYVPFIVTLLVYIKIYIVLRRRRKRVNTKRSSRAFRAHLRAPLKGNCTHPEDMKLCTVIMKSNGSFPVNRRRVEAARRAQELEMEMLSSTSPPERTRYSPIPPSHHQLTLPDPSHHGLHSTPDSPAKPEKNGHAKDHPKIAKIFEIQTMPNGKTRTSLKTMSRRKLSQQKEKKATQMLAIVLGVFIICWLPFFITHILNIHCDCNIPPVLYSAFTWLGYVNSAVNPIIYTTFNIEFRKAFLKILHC
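Using a no-wash calcium dye in inducible, force-coupled HEK293 Trex cells expressing D2, we tracked fluorescence each second for 180 s after compound, then for 180 s after EC20 dopamine to detect augmented signalling.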
D2 antagonist: HTS Assay for Allosteric Antagonists of the Human D2 Dopamine Receptor: Primary Screen for Antagonists. D(2) dopamine receptor (Homo sapiens), P14416. HEK293 TREx D2 cells, calcium flux, dopamine EC80. inhibition, % at 10 µM. 340,000 tested, 2% active. AID 485344, 2010; in the data active = inhibition above about 30%; inactive = below that, where a call was filed
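Measurement of antagonist activity uses fluorescent calcium dye in inducible HEK293 T-REx D2 cells: 10 s baseline, compound addition with 180 s read, EC80 dopamine addition with a further 180 s read.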
D2 PAM-2: Beta-Arrestin HTS for Positive Allosteric Modulators of the Human D2 Dopamine Receptor: Potentiators | D(2) dopamine receptor (Homo sapiens), P14416 | DiscoveRx D2 beta-arrestin cells, luminescence, 90 min; 100% = 57 uM dopamine signal | potentiation, % (concentration not given with the values) | 360,000 tested, 0.23% active; in the data active = potentiation above about 50%
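PathHunter D2 cells, attached overnight at 37 deg C, received compound in DMSO plus dopamine at EC20 (50 nM final) for 90 min at 37 deg C. Beta-arrestin recruitment was read as luminescence after 1 h with detection reagent at ambient temperature.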
D2 ag-1: Beta-Arrestin HTS for Positive Allosteric Modulators of the Human D2 Dopamine Receptor: Agonists; DiscoveRx PathHunter D2 beta-arrestin, luminescence, 90 min; 100% = 57 uM dopamine signal; activation, % (test concentration not listed); 360,000 tested, 0.084% active; AID 624465, 2012; in the data active = activation above about 40%
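Agonist mode: compounds alone added to overnight-plated D2 PathHunter cells for 90 min at 37 C, with 57 uM final dopamine (EC100) defining full response. Beta-arrestin recruitment detected by chemiluminescent reagent, read after 1 h at ambient temperature.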
D2 ag-2: HTS Assay for Allosteric Agonists of the Human D2 Dopamine Receptor: Primary Screen for Agonists. 340,000 tested, 0.53% active. AID 485358, 2010. HEK293 T-REx D2 cells, calcium flux agonist mode. activation, % at 2 µM. D(2) dopamine receptor (Homo sapiens), P14416;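 active = activation over 3 SD above normal in the single-dose calcium agonist read, cut at about 30% in these data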
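In this primary screen, compounds producing a positive calcium signal within 180 s of addition to tetracycline-induced, force-coupled HEK293 Trex D2 cells are flagged; cells are dye-loaded with a no-wash calcium kit beforehand.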
Large screens that a line does not name were inactive. In the library only some 2.4% were active in any assay of this set; here they are far more common.

COc1ccc(-c2cn3c(n2)sc2cc(C(=O)NCCC4=CCCCC4)ccc23)cc1	none (no result: D2 antagonist, D2 PAM-2, D2 ag-1)
Cc1cc(=O)n2c(C(=O)Nc3ccc(C)c(Cl)c3)c(C(=O)Nc3ccccc3)sc2n1	none (no result: D2 antagonist, D2 PAM-2, D2 ag-1)
CN(C)CCNC(=O)c1ccc(CS(=O)(=O)c2c(Cl)cccc2Cl)o1	none
CCN1C(=S)SC(=O)C1=C1C=C(C)N(Cc2ccco2)C(C)=C1	none (no result: D2 antagonist, D2 ag-2)
CCOc1ncccc1C(=O)OCC(=O)NC1CCCCCC1	D2 antagonist 31
CCCCCCNCc1ccc(Br)cc1	D2 antagonist 30
O=C(Nc1c[nH]c(=O)[nH]c1=O)c1ccccc1Br	none
OCC1(CCc2ccccc2)CCN(Cc2cnc(N3CCCC3)s2)CC1	none (no result: D2 PAM-1, D2 antagonist, D2 ag-2)
COc1ccccc1N1CCN(CC(O)COc2ccc(C)cc2C)CC1 (configuration not stated)	D2 antagonist 76
CCN(CC)CCNC(=O)Nc1ccc2c(c1)N(Cc1ccccc1)C(=O)c1ccccc1S2	none (no result: D2 antagonist, D2 PAM-2, D2 ag-1)
Cc1ccc(C)c(NS(=O)(=O)c2ccc(OCC(=O)N3CCCC3)cc2)c1	none
Cc1c(C(=O)N(Cc2ccccc2F)C2CCS(=O)(=O)C2)oc2ccccc12 (configuration not stated)	none (no result: D2 antagonist, D2 PAM-2, D2 ag-1)
O=C(Nc1cc(C(F)(F)F)ccc1Cl)C1CCN(c2nnc(-n3cccc3)s2)CC1	D2 antagonist 62
CC(NC(=O)Cn1cnnn1)c1cccc(C(F)(F)F)c1 (configuration not stated)	D2 PAM-1 38
CC(=O)c1ccc(NC(=O)[C@@H]2CCCN2C2=NS(=O)(=O)c3ccccc32)cc1	D2 antagonist 37
COc1ccc(CNC(=O)Nc2cccc(C(F)(F)F)c2)cc1OC	D2 antagonist 46
CC1CCCCN1S(=O)(=O)c1ccc(C(=O)Nc2sccc2C(N)=O)cc1 (configuration not stated)	D2 antagonist 31.4
Cc1ccccc1-c1nc(CN(Cc2c(C)nn(C)c2C)C2CC2)c(C)o1	D2 antagonist 30
CCCCN(C)CCNC(=O)c1ccc2c(c1)NC(=O)CN2	none (no result: D2 antagonist, D2 PAM-2, D2 ag-1)
COc1ccc(-c2nn(-c3ccccc3)cc2/C=N/NC(=O)c2cccc(S(=O)(=O)Nc3ccccc3Cl)c2)cc1	D2 antagonist 45
O=C(Nc1cccc(S(=O)(=O)N2CCCCC2)c1)c1ccc(N2CCCC2=O)cc1	D2 PAM-1 51.0
C=Cc1ccc(CN2C(=O)N(c3ccc(C)c(C)c3)S(=O)(=O)c3ccccc32)cc1	none (no result: D2 antagonist, D2 PAM-2, D2 ag-1)
COc1ccc(C(=O)N/C(=C\c2cc(OC)c(OC)cc2[N+](=O)[O-])C(=O)NCCO)cc1	D2 antagonist 39
c1ccc(-c2csc(=Nc3cccnc3)n2CC2CCCO2)cc1 (configuration not stated)	D2 antagonist 30
Nc1ccc2oc(CCc3ccccc3)nc2c1	D2 antagonist 38, D2 PAM-2 inconclusive
CC1Oc2ccccc2N(CC(=O)NCc2ccccc2)C1=O (configuration not stated)	none
COc1ccccc1NC(=O)C(C)Sc1nnc2ccc3ccccc3n12 (configuration not stated)	none (no result: D2 antagonist, D2 PAM-2, D2 ag-1)
COc1cc(NC(=O)c2ccc(NC(=O)N3CCSc4ncccc43)cc2)cc(OC)c1	none (no result: D2 antagonist, D2 PAM-2, D2 ag-1)
Cc1ccc(Nc2nc3ccccc3nc2Nc2c(C)n(C)n(-c3ccccc3)c2=O)cc1	none
Fc1ccccc1/C=N/n1cc(-c2ccccc2)[nH]c1=S	D2 antagonist 38
CN(C)CCCNc1oc(-c2ccccc2Cl)nc1S(=O)(=O)c1ccc(F)cc1	D2 antagonist 34
CC(=O)Nc1ccc(NC(=O)CCn2cnnn2)cc1	none
COc1cc(Nc2cc(C)nc3ncnn23)cc(OC)c1OC	D2 antagonist 32
Cc1cc(C)c(NC(=O)CSc2ncc3c(n2)-c2cc(Cl)ccc2N(C)S3(=O)=O)c(C)c1	none (no result: D2 antagonist, D2 PAM-2, D2 ag-1)
COc1ccccc1CCNS(=O)(=O)c1cn(C)c(=O)n(C)c1=O	none
CSc1ccc(CNC(=O)C2CCCN(S(=O)(=O)N(C)c3ccc(F)cc3)C2)cc1 (configuration not stated)	none (no result: D2 antagonist, D2 PAM-2, D2 ag-1)
COc1ccc(C(C(=O)NCc2ccccc2)N(C(=O)Cn2nnc3ccccc32)c2ccc(OC)cc2)cc1 (configuration not stated)	none (no result: D2 antagonist, D2 PAM-2, D2 ag-1)
Cc1ccccc1C(=O)Nc1ccc2nc(SCC(=O)N3CCc4ccccc43)sc2c1	none (no result: D2 antagonist, D2 PAM-2, D2 ag-1)
Cc1cccc(CCNC(=O)c2nn(C)c3c2CSc2ccccc2-3)c1	none (no result: D2 PAM-1, D2 antagonist, D2 PAM-2, D2 ag-1)
CC(=O)c1ccc(S(=O)(=O)N2CCN(C(=O)c3ccc(-n4nc(C)c(Cl)c4C)cc3)CC2)cc1	D2 antagonist 30.6
COc1ccc(C2CC(C(F)(F)F)n3nc(C(=O)N(C)Cc4cn(C)nc4C)c(Cl)c3N2)cc1 (configuration not stated)	D2 PAM-1 34
N#C/C(=C\c1c(N2CCCCCC2)nc2ccccn2c1=O)C(=O)NC1CCS(=O)(=O)C1 (configuration not stated)	none
O=C(NCc1ccc(F)cc1)C1CCCN(c2ncnc3onc(-c4ccc(F)cc4)c23)C1 (configuration not stated)	none (no result: D2 antagonist, D2 PAM-2, D2 ag-1, D2 ag-2)
O=C(Nc1ccc(Cl)cc1Cl)Nn1cnnc1	none
COc1ccccc1/C=C/C(=O)NCC(=O)N/N=C/c1cc(Br)ccc1OC	D2 antagonist 64
CCN(CC)CCNC(=O)c1cn(-c2ccccc2)nc1-c1cccs1	D2 antagonist 37
COc1ccccc1CNC(=O)c1cc(S(=O)(=O)N2CCCC2)cn1C	D2 antagonist 37
O=C1c2cccnc2C(Nc2ccc(S(=O)(=O)N3CCCCC3)cc2)N1Cc1ccccc1 (configuration not stated)	D2 PAM-1 32.6
COc1ccc(C2CC(C(F)(F)F)n3nc(C(=O)NCc4c(C)nn(C)c4C)c(Cl)c3N2)cc1 (configuration not stated)	none
Cc1ccc(-c2nc3cc(C(C)C)ccc3o2)cc1NC(=O)c1cccs1	none (no result: D2 antagonist, D2 PAM-2, D2 ag-1)
Cc1ccc(C2c3cccn3CCN2S(=O)(=O)c2ccc([N+](=O)[O-])cc2)cc1 (configuration not stated)	none (no result: D2 antagonist, D2 PAM-2, D2 ag-1)
NC(=O)c1nsc(C(=O)N(CC(=O)NCc2ccco2)c2ccccc2F)c1N	D2 PAM-1 33
O=c1cnnc(NCc2ccccc2)[nH]1	D2 PAM-1 36.1
O=C(CCC1N=C2c3ccccc3N=C(SCc3ccc(Cl)cc3)N2C1=O)NC1CCCCC1 (configuration not stated)	none (no result: D2 antagonist, D2 PAM-2, D2 ag-1)
CCCC(c1nnnn1CS(=O)(=O)c1ccc(C)cc1)N1CCN(c2ccc(F)cc2)CC1 (configuration not stated)	D2 antagonist 59 (no result: D2 PAM-1)
COc1ccccc1NC(=O)CCS(=O)(=O)c1ccc2c(c1)oc(=O)n2C	D2 antagonist 31
